# AddAB inh: less growth of phage-infected E. coli with AddAB | E. coli expressing H. pylori AddAB, absorbance growth | inhibition, % at 11.9 µM | 330,000 compounds, 0.29% hits; in the data active = inhibition above about 12%
# E coli growth-1: inhibitors of Escherichia coli growth; OD600, 23 h; active compounds read low; OD600 absorbance (concentration not given with the values); 330,000 compounds, 0.21% hits; AID 1053175;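 active = OD600 absorbance below the run mean of sample wells minus 3.6 SD, in any replicate, cut at about 0.56 in these data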
# phage Ecoli inh: E. coli growth loss with phage present | growth absorbance | inhibition, % at 11.9 µM | 360,000 compounds, 0.26% hits; in the data active = inhibition above about 11%
# Tat transport: E. coli Tat transport inhibition; E. coli MC4100 TorA-mCherry Tat export, fluorescence; inhibition, % at 10 µM; 340,000 compounds, 0.036% hits; AID 488895;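 active = mean replicate inhibition at least 50% and at least half of replicates individually reaching 50%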;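 also: exported cargo escapes ClpAP degradation while cytoplasmic cargo is degraded and loses fluorescence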
# E coli growth-2: bacterial growth inhibition, counter-screen for AddAB inhibitors | E. coli V3065 growth, OD600 absorbance, 18 h | inhibition, % at 11.9 µM | 330,000 compounds, 0.27% hits;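 active = inhibition above the campaign's mean inhibition across all tested compounds plus 3 SD, cut at about 9.9% in these data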;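 also: uninfected addAB+ strain grown without phage in ampicillin broth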
# AddAB confirm: growth loss of T4-infected E. coli expressing H. pylori AddAB, confirmed; shares compounds with AddAB inh; E. coli V3065 expressing H. pylori AddAB, T4 phage, OD; T4 phage with gene 2 nonsense mutations; inhibition, % at 11.9 µM; 880 compounds, 64% hits;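 active = mean inhibition above a set limit taken from the earlier primary screen, cut at about 13% in these data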;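 also: higher means less bacterial growth since AddAB block lets phage replicate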
# RecBCD counter: reduces growth of phage-infected RecBCD+ E. coli, AddAB inhibitor counter-screen; shares compounds with AddAB inh; E. coli V66 + mutant T4 phage, OD growth; inhibition, % at 11.9 µM; 880 compounds, 73% hits; AID 488955;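 active = mean inhibition above the mean of solvent-only control wells plus 3 SD, cut at about 4% in these data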;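 also: optical density read after an 18 h incubation at 37 °C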
# bact viab count: counter-screen for AddAB inhibitors: inhibitors of bacterial viability. shares compounds with AddAB inh. inhibition, % at 11.9 µM. 880 compounds, 35% hits. absorbance (AddAB counterscreen); in the data active = inhibition above about 25%
# Hits are given with their value; 0 = inactive; - = not tested or not shown. Sampled rows, rich in hits. Any-hit rate of the full collection: about 0.5%.
SMILES,AddAB inh,E coli growth-1,phage Ecoli inh,Tat transport,E coli growth-2,AddAB confirm,RecBCD counter,bact viab count
Cc1nc2oc3c(=O)[nH]cnc3c2c2c1COC(C)(C)C2,31,0,0,0,0,0,0,0
CCCCCC(=O)NCc1c(C(F)(F)F)nn(C)c1N1CCOCC1,98,0,0,0,97,0,0,0
O=C(O[C@@H]1OC2COC(=O)c3cc(O)c(O)c(O)c3-c3c(cc(O)c(O)c3O)C(=O)O[C@@H]([C@H]1O)[C@@H]2O)c1cc(O)c(O)c(O)c1,22,-,-,0,23,20,14,0
CCN1C(=CC(=O)c2ccco2)Sc2ccccc21,-,0,-,-,-,-,-,-
Cc1nc2ccc(Cc3ccc4nc(C)[nH]c4c3)cc2[nH]1,15.9,0,0,0,0,0,5.8,0
CCc1nnc(NS(=O)(=O)c2ccc(N=Cc3c(C)[nH]n(-c4ccc(Cl)cc4)c3=O)cc2)s1,14,-,0,0,0,0,7.0,0
Cc1cc(C(=O)N2CCN(c3cc(Cl)ccc3C)CC2)on1,127,0,0,0,0,0,0,0
CC(=NO)c1cc(Cl)cc(Cl)c1O,-,0,-,-,-,-,-,-
O=C(Nc1cccc(NC(=O)c2ccc([N+](=O)[O-])o2)c1)c1ccco1,24,0.46,0,0,17,99,10,30
NN=C1CCCc2c1[nH]c1ccc([N+](=O)[O-])cc21,-,0,-,-,-,-,-,-
COc1ccc(CCNC(=O)c2ccc(CN3CCC(Cc4ccccc4)CC3)cc2)cc1OC,13.5,0,0,0,0,0,0,0
Cc1cc(N2CCOCC2)ccc1C=C1NC(=O)N(Cc2ccccc2)C1=O,-,0,-,-,-,-,-,-
Cc1ccc(N(C)C)cc1,-,-,0,-,-,-,-,-
O=C(Nc1nc(-c2cccs2)cs1)c1ccc([N+](=O)[O-])o1,13,0.52,0,0,0,85,7.5,0
NC(=S)N/N=C/c1ncc(C(F)(F)F)cc1Cl,23.3,-,-,0,18.3,17.7,17.7,0
COc1ccc(C=NNC(=O)CCSc2nc3ccccc3s2)cc1,-,0,-,-,-,-,-,-
CCN1/C(=C/C=C/C=C/C=C/c2sc3ccccc3[n+]2CC)Sc2ccccc21,0,0,0,0,0,-,-,-
CCOC(=O)c1cn(C2CC2)c2c(F)c(NCCCN(C)C)c(F)cc2c1=O,13,0,0,0,0,13,0,0
O=C(O)C=CC(=O)Nc1ccc(OC(F)(F)Cl)cc1,-,0,-,-,-,-,-,-
CCCNC(=O)c1ccc2c(=O)c(O)c(-c3ccsc3)[nH]c2c1,18,-,-,0,18,13,12,0
Cc1cc(-c2n[nH]c(=S)n2N=Cc2sccc2C)n[nH]1,-,0,-,-,-,-,-,-
COc1ccc(Cl)cc1C(=O)Nc1ccc(NC(C)=O)cc1,0,0,0,0,0,-,-,-
O=C(Nc1cccc(Cl)c1)c1cccc(Oc2ccc([N+](=O)[O-])cc2Cl)c1,0,0,0,0,0,-,-,-
CCCNC(=O)c1ccc2c(=O)c(O)c(-c3ccc(OC)cc3)[nH]c2c1,18,0,-,0,16,0,13,0
N#Cc1c(NC(=O)c2ccc([N+](=O)[O-])o2)sc2c1CCC2,16.0,0,0,0,10.9,64.0,7.3,0
SMILES,AddAB inh,E coli growth-1,phage Ecoli inh,Tat transport,E coli growth-2,AddAB confirm,RecBCD counter,bact viab count
CCn1cc(C(=O)O)c(=O)c2cc(F)c(N3CCN(S(=O)(=O)c4ccc(NC(=O)OC)cc4)CC3)cc21,36.7,0.0615,0,0,17.9,100.9,28.8,100.5
CCOC(=O)c1[nH]c(C)c(C(O)=C2C(=O)C(=O)N(CCN(C)C)C2c2ccco2)c1C (configuration not stated),-,0,-,-,-,-,-,-
CC(=O)Nc1ccc(NC(=O)CC(C)=NNC(=O)COc2cc(C)c(Br)cc2Br)cc1,-,0,-,-,-,-,-,-
O=C(COc1ccccc1)NCC(c1ccco1)N1CCCCC1 (configuration not stated),98,0,0,0,98,0,0,0
COc1ccc(C(C)=NN2C(=O)c3ccccc3NC2c2ccc(O)c(OC)c2)cc1 (configuration not stated),-,0,-,-,-,-,-,-
CCOC(=O)N1CCN(C(=O)CCCn2c(=S)[nH]c3ccsc3c2=O)CC1,25,0,0,0,24,0,0,0
CC(=O)Nc1cccc(C(=O)NCCc2ccco2)c1,12,0,0,0,12,0,10,0
